This is part of a sample that, as a whole, favours compounds with a hit. Of some 79,000 tested, about 15% had one in any assay. Active and inactive are the calls of the source. No stated cut-off is given here; in the data, active means growth inhibition above about 70%; inactive means the rest.
What was measured:
[1] = NCI Yeast Anticancer Drug Screen. Data for the rad50 strain (AID 155);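 further: 0% = growth of vehicle-only cultures of the same strain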; conditions: S. cerevisiae rad50 strain growth inhibition; at 50.0 µM; hits give high values
How it was run: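 Inhibition values express reduced yeast growth in compound-treated cultures relative to vehicle-treated controls.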

[2] = NCI Yeast Anticancer Drug Screen. Data for the mec2-1 strain (AID 157); conditions: S. cerevisiae mec2-1 strain, at 50.0 µM, hits give high values
How it was run: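 Cells of the genetically defined mec2-1 yeast strain are incubated with test compound. Inhibition of growth is calculated against vehicle-treated controls.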

[3] = NCI Yeast Anticancer Drug Screen. Data for the sgs1 mgt1 strain (AID 161);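 further: 0% = growth of cultures given vehicle only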; conditions: S. cerevisiae sgs1 mgt1 strain, at 50.0 µM, hits give high values
How it was run: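 Read-out: growth inhibition vs vehicle controls. Cells: mutant yeast strain deficient in DNA damage repair.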

[4] = NCI Yeast Anticancer Drug Screen. Data for the cln2 rad14 strain (AID 165);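 further: 0% = growth equal to vehicle treated cultures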; conditions: S. cerevisiae cln2 rad14 strain, at 50.0 µM, hits give high values
How it was run: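 The screen exposed genetically defined yeast (cln2 rad14) to test compounds and scored growth inhibition relative to vehicle-treated controls.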

[5] = NCI Yeast Anticancer Drug Screen. Data for the bub3 strain (AID 167); conditions: S. cerevisiae bub3 mutant strain, at 50.0 µM, hits give high values
How it was run: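 Steps: expose the mutant yeast strain to compound; grow alongside vehicle-treated cultures; measure growth; express inhibition against the vehicle cultures.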

[6] = NCI Yeast Anticancer Drug Screen. Data for the mlh1 rad18 strain (AID 175); conditions: S. cerevisiae mlh1 rad18 strain growth inhibition; at 50.0 µM; hits give high values
How it was run: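 Compound-treated yeast growth, normalised to vehicle controls. Strain bears defined DNA repair mutations.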

Measured: growth inhibition

CC(C)C1CCC2(C)C(CCC3C(C)(CO)CCCC32O)C1 (configuration not stated)
inactive: [1] -17.2% | [2] -6.85% | [3] 19.5% | [4] 1.45% | [5] 22.1% | [6] 10%

c1cc(OCC2CO2)ccc1OCC1CO1 (configuration not stated)
inactive: [1] 41% | [2] 19.9% | [3] 33.1% | [4] -24.9% | [5] 8.8% | [6] 49.4%

Cc1cc2c(cc1C)-c1c(N)nc(N)nc1CC2
inactive: [1] 2.2% | [2] 9.95% | [3] -8.6% | [4] -29.2% | [5] -15% | [6] 12.7%

CN(N=O)C(=O)NCCSc1ncnc2nc[nH]c12
inactive: [1] 9.75% | [2] 13.1% | [3] -2.25% | [4] -108% | [5] -2.5% | [6] -17.2%

COc1ccc(N2CCN(CC(O)COc3ccc(Cl)cc3)CC2)cc1 (configuration not stated)
active: [1] 70.8% | [3] 75%
inactive: [2] 18.9% | [4] 14.9% | [5] 13.8% | [6] 28.5%

CC(C)C(Br)CCC1=CCC(Br)(Br)C1 (configuration not stated)
active: [1] 79.1% | [2] 82.2% | [3] 88.5% | [4] 86.2% | [5] 84.7% | [6] 90.3%

C/C=C(\CC)C(C#N)(CC)C(=O)OCC (configuration not stated)
inactive: [1] 20.9% | [2] -18.4% | [3] -7.5% | [4] -6.25% | [5] -30.3% | [6] -24.8%

CCN(C(=S)Nc1cccc(C(F)(F)F)c1)c1ccccc1
inactive: [1] 38.1% | [2] 22.9% | [3] 49% | [4] 13.9% | [5] 41% | [6] 22.6%

Cc1nc2c(Cl)cc(Cl)cc2c(Cl)c1CCCl
inactive: [1] 29.9% | [2] 30.2% | [3] 49.5% | [4] 18.9% | [5] 39.6% | [6] 45.6%

CC(=O)[O][Ga]([Br])[O]C(C)=O
inactive: [1] 6.3% | [2] 11.8% | [3] 12.3% | [4] 14.4% | [5] 15.7% | [6] 0.5%

CCc1cccc(C)c1NC(=O)CC1C(=O)Nc2ccccc2S1=O (configuration not stated)
inactive: [1] -6.1% | [2] -0.9% | [3] 13.2% | [4] -63.7% | [5] 9.85% | [6] 27.4%

CCC(=O)Oc1ccc(Cl)cc1C
inactive: [1] -0.3% | [2] 7.7% | [3] 1.75% | [4] 5.55% | [5] 1.75% | [6] -13.3%

COc1ccccc1C1CCCCC1OS(=O)(=O)c1ccc(C)cc1 (configuration not stated)
inactive: [1] -1.15% | [2] 3.45% | [3] -18.4% | [4] -9.65% | [5] 12.2% | [6] -9.8%

C/C(=N\S(=O)(=O)c1ccc([N+](=O)[O-])cc1)OCC(C)C
inactive: [1] 11.2% | [2] -8.4% | [3] 14.7% | [4] -47.9% | [5] 10.7% | [6] 2.25%

O=S(=O)(c1ccccc1)N1CCCCN(S(=O)(=O)c2ccccc2)COC1
inactive: [1] 5.25% | [2] -7.45% | [3] -1.65% | [4] -9.85% | [5] -7.45% | [6] -5.35%

COC=C(C(=O)OC)C(=O)OC
inactive: [1] -1.65% | [2] 3.9% | [3] 0.5% | [4] 0.2% | [5] -10.5% | [6] 3.85%

COc1ccc(C2OC(=N)C(=S)N2C)cc1O (configuration not stated)
inactive: [1] -5.9% | [2] -15.6% | [3] -13.2% | [4] -22.7% | [5] 2.5% | [6] -4.15%

CC(C)C1C(=O)CCCC1=O
inactive: [1] -10.5% | [2] 9.6% | [3] -5.5% | [4] -12.9% | [5] -17.5% | [6] -3.35%

COc1ccc([N+](=O)[O-])c2ncncc12
inactive: [1] -14.4% | [2] -12% | [3] 0.8% | [4] 6.6% | [5] -10.9% | [6] 20.6%

c1ccc(CNC2Cc3ccccc3C2)cc1
inactive: [1] 19.6% | [2] -10.7% | [3] 0.55% | [4] -36.1% | [5] -11.7% | [6] -2.4%

OCC(O)COCC#Cc1ccccc1 (configuration not stated)
inactive: [1] 6% | [2] 1.85% | [3] 3.1% | [4] -60.2% | [5] -14.6% | [6] 16.2%

CCOC(=O)C1CCCc2sc(N)c(C#N)c21 (configuration not stated)
inactive: [1] 1.15% | [2] -13.8% | [3] 4.2% | [4] -28.4% | [5] 3.15% | [6] 0.95%

Cc1ccc(CCCCCOc2ccc(C3=NCCO3)cc2)s1
inactive: [1] -2% | [2] 22.2% | [3] 22.4% | [4] -21% | [5] -3% | [6] -4.9%

CCS(=O)(=O)/C=C/c1ccco1
inactive: [1] 28.3% | [2] -18.6% | [3] 5.45% | [4] -36.9% | [5] 19.6% | [6] -14.9%

O=C(O)C(Cc1ccccc1)NC(c1ccc(Cl)cc1)P(=O)(O)O (configuration not stated)
inactive: [1] 14.3% | [2] 7.95% | [3] -2.3% | [4] 12.8% | [5] -4.8% | [6] 20.8%

CCCC(=O)Oc1ccc(C(=O)OC)cc1
inactive: [1] 8.4% | [2] -10.8% | [3] -11.9% | [4] -24.8% | [5] -16.4% | [6] 13.3%

CCOC(=O)CCC1(CCC(=O)OCC)c2ccccc2-c2ccccc21
inactive: [1] 3.65% | [2] 9% | [3] -1.85% | [4] -7.15% | [5] -3.75% | [6] 13%

COc1ccc(C(=O)CC(=O)CCC(=O)Nc2cc(C)ccc2C)cc1
inactive: [1] -6.55% | [2] 5.2% | [3] 18.2% | [4] -7.75% | [5] 5.25% | [6] 25.1%

C/C(=C/C(=O)O)CC/C=C(/C)C(=O)O
inactive: [1] -0.15% | [2] -5.1% | [3] -1.25% | [4] 21.4% | [5] 22.1% | [6] 4.9%

CSc1ccc(NC(=O)Nc2cc(C)c(C)cc2C)cc1
inactive: [1] 16.6% | [2] 2.1% | [3] 6.75% | [4] 21.4% | [5] 14.5% | [6] 2.85%

OCC1CCCC1
inactive: [1] 12.3% | [2] -18.4% | [3] -0.05% | [4] -2.95% | [5] -1.5% | [6] 9.7%

O=c1[nH]c2cc(Cl)ccc2nc1/C=C(\O)c1ccc(F)cc1
inactive: [1] 23.1% | [2] 17.6% | [3] 17.2% | [4] 8.2% | [5] -6.3% | [6] 27.4%

CCOC(=O)/C=C(/C)N(CC)CC
inactive: [1] 23.9% | [2] -4% | [3] 12.2% | [4] 11.3% | [5] -5.05% | [6] 19.9%

c1ccc2cc(C3OCCCO3)ccc2c1
inactive: [1] 19.4% | [2] 10.2% | [3] -2.05% | [4] -62.9% | [5] -2.45% | [6] 4.2%

COC(=O)C(NC(=O)C(C)N1C(=O)CCC(NS(=O)(=O)c2ccc(C)cc2)C1=O)C(C)C (configuration not stated)
inactive: [1] 30.1% | [2] 8% | [3] 9.4% | [4] 1.05% | [5] 3.55% | [6] 15.8%

O=S1(=O)CC2C3CC(Oc4ccccc4)C(C3)C2C1 (configuration not stated)
inactive: [1] -9.85% | [2] -6.35% | [3] -4.2% | [4] -20.9% | [5] -26.6% | [6] -6.5%

c1ccc(-c2cc(-c3cc(-c4ccccc4)n(-c4ccccc4)n3)nn2-c2ccccc2)cc1
inactive: [1] -2.9% | [2] -13.2% | [3] -19.3% | [4] -2.55% | [5] -14% | [6] -38.3%

O=C(Nc1ccccc1)Nc1ccccc1C(=O)O
inactive: [1] -5.8% | [2] -22% | [3] -16.4% | [4] -54.6% | [5] -16.2% | [6] -31.3%

CC(=O)Oc1ccc(-c2ccccc2)cc1C(=O)O
inactive: [1] 5.9% | [2] 1.55% | [3] 29.4% | [4] -15.7% | [5] 41.3% | [6] 11.6%

Cc1ccc2cccc3c2c1CC1(C3=O)S(=O)(=O)OCCOS1(=O)=O
inactive: [1] 9.2% | [2] 4.45% | [3] 20.1% | [4] 14.7% | [5] 39% | [6] -2.3%

COc1cccc(Oc2c(O)c3ccc(OC)cc3oc2=O)c1
inactive: [1] 1% | [2] 11.2% | [3] -2.1% | [4] 27.2% | [5] 0.05% | [6] 8.75%

C/C(=N/NC(N)=O)C1c2ccccc2Cc2ccccc21
inactive: [1] 18.1% | [2] -2.25% | [3] 4.85% | [4] -0.3% | [5] 16.9% | [6] -8.15%

Reference: PubChem BioAssay (NCI)
